The values below come from PubChem BioAssay (NCATS).

Each structure is given as a SMILES string. Records with an inconclusive call do not appear. Entries that show only a call come without a potency. Values without a mark were called inactive. Activity calls are given as the source filed them. Calls come from the whole dose curve; as a rule, active = well fitted inhibition curve with a large enough effect; inconclusive = small, poorly fitted or top-dose-only effect; inactive = no such curve, though single readings can be large or run the other way.

A short description of this assay: Primary qHTS for small molecule stabilizers of the endoplasmic reticulum resident proteome: Secreted ER Calcium Modulated Protein (SERCaMP) assay (AID 1508630). Particulars: SH-SY5Y GLuc-SERCaMP (Gaussia luciferase released on ER calcium loss) secretion, thapsigargin, luminescence; series mostly up to 38.4 µM. The text has this:
Assay Provider: Brandon K. Harvey Ph.D.
National Institute on Drug Abuse, National Institutes of Health, Baltimore, MD
Endoplasmic reticulum (ER) dysregulation is associated with human pathologies including neurodegenerative, cardiovascular, muscular, and diabetic conditions. Maintenance of ER calcium is critical for functions of the ER and its depletion can lead to loss of ER resident proteins, in a process termed exodosis. Therapeutic compounds capable of attenuating the redistribution of ER proteins under pathological conditions may slow or stop disease progression. To identify such compounds, we performed a quantitative high-throughput screen (qHTS) using the SERCaMP assay, which monitors secretion of ER resident proteins triggered by calcium depletion.
SERCaMP was initially developed as a reporter of ER calcium homeostasis using a Gaussia luciferase with a modified signal peptide and carboxy-terminus (GLuc-SERCaMP), modifications that confer secretion of the reporter in response to ER calcium depletion (Henderson et al., 2014). The assay was used to screen 9,501 compounds, including a collection of drugs approved by the FDA (US), EMA (EU), NHI (Japan), and HC (Canada) regulatory agencies (Huang et al., 2011). Since the SERCaMP reporter reflects the exodosis phenomenon (Trychta et al., 2018a), compounds identified in the screen have the potential to prevent exodosis by different mechanisms such as stabilizing ER calcium or augmenting ERS retrieval.
1. Henderson, M.J., Wires, E.S., Trychta, K.A., Richie, C.T., and Harvey, B.K. (2014). SERCaMP: a carboxy-terminal protein modification that enables monitoring of ER calcium homeostasis. Mol Biol Cell 25, 2828-2839.
2. Huang, R., Southall, N., Wang, Y., Yasgar, A., Shinn, P., Jadhav, A., Nguyen, D.T., and Austin, C.P. (2011). The NCGC pharmaceutical collection: a comprehensive resource of clinically approved drugs enabling repurposing and chemical genomics. Sci Transl Med 3, 80ps16.
3. Trychta, K.A., Back, S., Henderson, M.J., and Harvey, B.K. (2018a). KDEL Receptors Are Differentially Regulated to Maintain the ER Proteome under Calcium Deficiency. Cell Rep 25, 1829-1840 e1826.
SEQUENCE No. (1, 2, 3, etc.); […] (e.g., Cells, Incubation, Reagent, etc.); VALUE and DESCRIPTION.
1; Reagent; 5 uL; 1000 SH-SY5Y cells per wells
3; Compound; 23 nL; Control inhibitor / compound library
5; Reagent; 100 nM; Thapsigargin
7; Reagent; 1 uL; 0.5x coelenterazine
8; Detection; Luminescence; ViewLux imaging system
NOTES (numbers refer to sequence above)
1; SH-SY5Y human neuroblastoma cells stably expressing GLuc-SERCaMP (SH-SY5Y-GLuc-ASARTDL) cells were seeded in 1,536 well white tissue culture treated plates (Corning, Cat# 7464) in DMEM-high glucose-sodium pyruvate (ThermoFisher Scientific, Cat #10569) supplemented with 10% bovine growth serum (Hyclone), 10 U/ml penicillin (Gibco), 10 ug/ml streptomycin (Gibco), and 20 mM HEPES.
2; Assay plates were incubated for 5 hour at 37C in a humidified incubator containing 5% CO2.
3; qHTS libraries (23 nl, final concentrations of 1.53 uM, 7.67 uM, 38.3 uM) or controls (neutral control: DMSO, positive control: dantrolene) were added using a Kalypsis pin-tool Robotic System equipped with 1536 pinheads.
4; Cells were then incubated for 16 hours at 37C, 5% CO2.
5; Thapsigargin was added at 100 nM to deplete ER calcium stores.
6; Cells were incubated for 4 hour (37 °C, 5% CO2)
7; Gaussia luciferase in the medium was measured by adding 1 ul of 0.5x coelenterazine (final concentration 0.07x) prepared in Gaussia Luciferase Glow Assay Buffer (Pierce), without addition of the Cell Lysis Buffer Reagent.
8; Luminescence was measured using a ViewLux […] CCD imaging system (Perkin Elmer) equipped with clear filters. […] The same controls were also used for the calculation of the Z' factor, a measure of assay quality control, as previously described (Zhang et al., 1999). […]
As to `NC(N)=NCCC[C@@H](N)C(=O)O`, the Potency entry was “inactive”.
Take `CC(C)c1ccc2c(c1)CC[C@H]1[C@](C)(CN)CCC[C@]21C`: the Potency entry was “inactive”.
Take `c1ncc(CC2CCNCC2)[nH]1`: the Potency result is “inactive”.
On to `COc1ccccc1C1(O)CCN(CCCn2c3ccccc3c3ccccc32)CC1`, for which the Potency entry was “inactive”.
In the case of `CS/C(N)=C(C#N)/C(C#N)=C(\N)SC`, the Potency result is “inactive”.
The same measure, in the same setting: to `Cc1ccccc1N=C(N)Nc1ccccc1C` belongs “inactive”.
`Nc1ccccc1C(=O)C[C@H](N)C(=O)O`: the Potency entry was “inactive”.
With `OC[C@H]1OC([S-])[C@H](O)[C@@H](O)[C@H]1O.[Au+]` (stereo not given in full), the Potency result was “inactive”.
`Cc1cc(C(=O)O)ccc1[C@H](N)C(=O)O`: the Potency entry is “inactive”.
For `CC(=O)[C@H]1CC[C@H]2C3CC=C4C[C@@H](O)CC[C@]4(C)C3CC[C@]12C` (stereo not given in full), the Potency result was “inactive”.
Turning to `NC(N)=NCCNS(=O)(=O)c1cccc2cnccc12`, the Potency result is “inactive”.
As for `C[C@@H](O)CNC(C)(C)CC(=O)N[C@@H]1CCc2ccccc2N(Cc2ccc(-c3ccccc3-c3nn[nH]n3)cc2)C1=O`, the Potency entry was “inactive”.
The same measure, in the same setting: to `C[C@@](N)(C(=O)O)[C@@H]1C[C@@H]1C(=O)O` belongs “inactive”.
`CC1(C)Oc2ccc(C#N)cc2[C@@H](OC2=CC(=O)CC2)[C@@H]1O`: the Potency entry is “inactive”.
The same measure, in the same setting: the same measure for `N[C@@H](C(=O)O)c1cc(O)ccc1Cl`: “inactive”; for `NCCCCNS(=O)(=O)c1ccc2c(Cl)cccc2c1`: “inactive”.
Turning to `COc1ccccc1N1CCN(C[C@@H](C(=O)NC(C)(C)C)c2ccccc2)CC1`, the Potency result is “inactive”.
Take `O=C1C(Nc2ccccc2)=CC(=O)c2ncccc21`: the Potency entry is “inactive”.
`Cc1cc(I)ccc1Nc1c(C(=O)NOCC2CC2)cc(F)c(F)c1F`: the Potency result was “inactive”.
Take `CNC(=O)[C@H]1O[C@@H](n2cnc3c(N)ncnc32)[C@H](O)[C@@H]1O`: the Potency entry was “inactive”.
Still for that read-out and setting: to `CC(=O)OCOC(=O)CN(CC(=O)OCOC(C)=O)c1ccccc1OCCOc1ccccc1N(CC(=O)OCOC(C)=O)CC(=O)OCOC(C)=O` belongs “inactive”; to `CC[C@@H](C)[C@H]1O[C@]2(CC[C@@H]1C)C[C@@H]1C[C@H](C/C=C(/C)[C@H](O[C@@H]3C[C@H](OC)[C@H](O[C@@H]4C[C@H](OC)[C@@H](O)[C@H](C)O4)[C@H](C)O3)[C@@H](C)/C=C\C=C3CO[C@@H]4[C@H](O)C(C)=C[C@@H](C(=O)O1)[C@]34O)O2` (tested in a mixture with another compound), “inactive”; to `C[C@H]1C=C2C=C[C@H](C)[C@H](CC[C@@H]3C[C@@H](O)CC(=O)O3)[C@H]2[C@@H](OC(=O)[C@@H](C)CCO)C1`, “inactive”.
With `CCCCCCCC/C=C\CCCCCCCC(N)=O`, the Potency result is “inactive”.
For the molecule `CNC(=O)[C@H]1O[C@H](n2cnc3c(NCc4cccc(I)c4)nc(Cl)nc32)[C@@H](O)[C@@H]1O`, the Potency result was “inactive”.
As to `Nc1ncnc2c1ncn2[C@@H]1O[C@H](COP(=O)(O)OP(=O)(O)O)[C@@H](O)[C@H]1O`, the Potency result was “inactive”.
For the molecule `c1ccc(-c2n[nH]c3c2oc2ccccc23)cc1`, the Potency entry was “inactive”.
As for `CCC(C)(C)C(=O)O[C@@H]1C[C@@H](C)C=C2C=C[C@H](C)[C@H](CC[C@@H]3C[C@@H](O)CC(=O)O3)[C@H]21`, the Potency result was “inactive”.
Regarding `O=C(O)[C@H]1CCCN1`, the Potency entry was “inactive”.
`NC(C(=O)O)C(CC(=O)O)c1ccc(Cl)cc1` (stereo not given): the Potency result is “inactive”.
For the molecule `CN(Cc1cnc2nc(N)nc(N)c2n1)c1ccc(C(=O)NC(CCC(=O)O)C(=O)O)cc1` (stereo not given), the Potency entry was “inactive”.
As for `COC(=O)C1=C(C)NC(C)=C([N+](=O)[O-])[C@@H]1c1ccccc1C(F)(F)F`, the Potency result was “inactive”.
Consider `c1csc(CNc2ncnc3ccc(-c4ccc5c(c4)OCO5)cc23)c1`, for which the Potency entry is “inactive”.
With `O=C(O)[C@H]1CN[C@H](C(=O)O)C1`, the Potency entry is “inactive”.
`CC[N+](CC)(CC)CCOc1ccc(/C=C\c2ccccc2)cc1`: the Potency entry is “inactive”.
Consider `CC/C=C\C/C=C\C/C=C\CCCCCCCCCCCC(=O)O`, for which the activity change, negative = inhibition was 10.3% [at 3.88 µM].
Regarding `CCCCC/C=C\C/C=C\CCCCCCCC(=O)O[C@@H](CO)COC(=O)CCCCCCCCCCCCCCCCC`, the activity change, negative = inhibition is 6.55% [at 3.88 µM].
`CC(=O)[C@H]1[C@H](C#N)C[C@H]2[C@@H]3CC=C4C[C@@H](O)CC[C@]4(C)[C@H]3CC[C@@]21C`: the Potency entry is “inactive”.
Regarding `C[C@@](N)(C(=O)O)c1ccc(P(=O)(O)O)cc1`, the Potency entry was “inactive”.
Still for that read-out and setting: to `CCN(CC)CCCCC1CCN(CC(=O)N2c3ccccc3C(=O)Nc3cccnc32)CC1` belongs “inactive”.
